Test results as given in the OligoGym collection.

Target: C19orf48
Test: pooled miR-30 sensor sort-seq; sequence = guide strand
Conditions: shRNA
Note: reference of the scale not given here.

Row | Sequence | sensor-assay potency score (higher = more potent)
1 | TGTCCTTGAGAGCCAGGCCCAG | -1.6
2 | TTGTGCACTGGGTTGGGTCCCA | -0.4
3 | TTGGGTCCCAGCATGAGCCTGG | -0.0945
4 | TTATCCACCTTCTCCTGGGTGT | -0.455
5 | TCCTTGTGCACTGGGTTGGGTC | -1.63

Target: C19orf61
Test: as above
Conditions: shRNA

Row | Sequence | sensor-assay potency score (higher = more potent)
6 | TAAGTTGACCTCAGAGTCCAGG | -0.418
7 | TCTGCTGTCTGCAGGAACCTGT | -0.731
8 | TTGGCTGACAACAATGACATGA | 0.194
9 | TTCTGCATGACGGAAGTGCTTG | -0.495
10 | TTGCATTGTAACATGGACAGAG | 0.588
11 | TTTGCGGTCATTATTGATGAGA | -1.14
12 | TTGGGTAATAAAGAAGTCGATG | -0.372
13 | TCATCCACCAACTTGATGCTGT | 0.069
14 | TTGACCGCTCTGCTGGAGGTTT | -0.879
15 | TAAAGAGCTCTCCAGACCCTGC | -0.972
16 | TTCTTCTCGGTGAGGATCGTGT | -0.682
17 | TTCTCGGTGAGGATCGTGTGTG | -0.797

Target: C1GALT1C1
Test: as above
Conditions: shRNA

Row | Sequence | sensor-assay potency score (higher = more potent)
18 | TTTGTTAGGAGCTTGTAGGTGA | 0.841
19 | ATAATGACAACACACGTCCTAT | -0.903
20 | TATCTGAACAACAGCCTTCTAC | -0.664
21 | TTTTCAATGATAGCAAACGTAG | -1.07
22 | TTAATTGACTCAAACACTTTAA | -1.19
23 | TTATCTTCAGATATCTTCCAAA | -0.897
24 | TATCTTCTTTGTTAGGAGCTTG | -0.577
25 | TTTGGTATTAAATACATCTTTT | -0.97
26 | TAAGTCTTTTCATTGATTCTAC | -0.486
27 | TTTTCATTGATTCTACACTTAA | -1.52
28 | TTTATCTTCAGATATCTTCCAA | 0.63
29 | TACATCATCACATGCATCTGAT | -0.0617

Target: C1QL1
Test: as above
Conditions: shRNA

Row | Sequence | sensor-assay potency score (higher = more potent)
30 | TCCAGGTGCAGGATCACGCTGT | -0.765
31 | TCAAACTTGAGTACCTCGTAAC | -0.701
32 | TTGCACGTAAACTTGCCGCTGG | 0.439
33 | TTTGTTGCTGTTGCCGCCGTGT | -0.647
34 | TATAACTTTGGTCAGACGGGGC | -0.517
35 | TATTTGTTGCTGTTGCCGCCGT | -0.708
36 | TGCAGGATCACGCTGTTGCTGG | -1.19
37 | TTGAGTACCTCGTAACCCTCGT | -0.551
38 | TTTGCCTCCATCCAGCTTGATG | -1.62
39 | TAGGTGAAAAAGTAGGTGCCGG | -0.205
40 | TAGTTGTTGCCTAGGTTGGTGA | -1.01
